Columns and labels:
Assay in all cases: DAPPL (digital affinity profiling via proximity ligation, sequencing); 10 mM Tris-HCl pH 7.5, 50 mM NaCl, 1 mM DTT, 4% glycerol, room temperature, 30 min; GST-TFs on glutathione beads, 16-mer random dsDNA library, 0.1% formaldehyde crosslink after washing; high values mean tight binding
FLI1 = molecular target: T1, FLI1 (Homo sapiens, UniProt Q01543 1-452); settings: protein: recombinant; tags: N-terminal GST; dsDNA, one strand shown
T1 sequence: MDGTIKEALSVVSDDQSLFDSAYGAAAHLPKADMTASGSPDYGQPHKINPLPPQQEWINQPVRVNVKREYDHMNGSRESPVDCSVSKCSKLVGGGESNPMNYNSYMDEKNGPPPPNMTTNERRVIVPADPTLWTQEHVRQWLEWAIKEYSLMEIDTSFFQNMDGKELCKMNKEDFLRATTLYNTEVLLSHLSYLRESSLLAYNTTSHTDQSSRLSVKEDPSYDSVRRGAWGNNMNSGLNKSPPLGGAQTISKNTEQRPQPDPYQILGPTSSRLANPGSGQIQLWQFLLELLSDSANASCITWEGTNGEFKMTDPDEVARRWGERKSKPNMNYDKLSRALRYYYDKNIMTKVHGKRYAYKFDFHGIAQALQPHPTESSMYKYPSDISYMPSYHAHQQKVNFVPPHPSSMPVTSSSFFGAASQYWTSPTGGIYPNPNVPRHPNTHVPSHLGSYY
Procedure, shortened: (§1)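 Binding signal is each hexamer's read frequency for a factor divided by its frequency in the tag-only sample. The factors were GST-fused human transcription factors from yeast, captured on glutathione beads, DNA-barcoded and pooled with that sample. Pools were incubated with 200 nmole of a random double-stranded 16-mer DNA library in Tris/NaCl/DTT/glycerol buffer at room temperature for 30 min, then washed, crosslinked with 0.1% formaldehyde, proximity-ligated with BsaI/T4 ligase (1 h, 37 °C), PCR-amplified and sequenced on an Illumina NextSeq500.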

ELK1 = molecular target: T2, ELK1 (Homo sapiens, UniProt P19419 1-428); settings: protein: recombinant; tags: N-terminal GST; dsDNA, one strand shown
T2 sequence: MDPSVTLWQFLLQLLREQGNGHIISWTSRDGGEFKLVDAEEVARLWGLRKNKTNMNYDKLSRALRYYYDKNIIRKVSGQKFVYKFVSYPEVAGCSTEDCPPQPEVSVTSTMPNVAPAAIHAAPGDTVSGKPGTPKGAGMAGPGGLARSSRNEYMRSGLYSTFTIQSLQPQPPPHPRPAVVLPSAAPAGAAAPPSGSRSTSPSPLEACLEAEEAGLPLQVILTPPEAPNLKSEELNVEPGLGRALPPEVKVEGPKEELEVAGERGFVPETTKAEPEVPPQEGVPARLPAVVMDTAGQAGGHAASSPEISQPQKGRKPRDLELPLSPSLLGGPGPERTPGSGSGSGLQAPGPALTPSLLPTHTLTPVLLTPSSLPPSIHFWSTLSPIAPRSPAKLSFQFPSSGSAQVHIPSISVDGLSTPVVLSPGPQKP
Procedure, shortened: as §1

GABPA = molecular target: T3, GABPA (Homo sapiens, UniProt Q06546 1-454); settings: protein: recombinant; tags: N-terminal GST; dsDNA, one strand shown
T3 sequence: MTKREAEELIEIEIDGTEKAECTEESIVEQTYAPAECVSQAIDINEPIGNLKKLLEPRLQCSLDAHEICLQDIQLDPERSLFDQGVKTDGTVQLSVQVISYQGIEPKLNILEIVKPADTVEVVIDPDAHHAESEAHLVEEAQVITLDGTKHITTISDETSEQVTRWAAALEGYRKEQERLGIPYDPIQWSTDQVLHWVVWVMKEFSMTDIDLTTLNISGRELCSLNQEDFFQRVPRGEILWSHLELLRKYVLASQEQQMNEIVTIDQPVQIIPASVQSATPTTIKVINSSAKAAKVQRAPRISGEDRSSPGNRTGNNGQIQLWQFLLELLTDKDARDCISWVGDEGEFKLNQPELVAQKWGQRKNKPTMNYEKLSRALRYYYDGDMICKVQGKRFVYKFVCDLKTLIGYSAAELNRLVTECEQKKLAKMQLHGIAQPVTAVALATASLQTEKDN
Procedure, shortened: as §1

ERG = molecular target: T4, ERG (Homo sapiens, UniProt P11308 1-479); settings: protein: recombinant; tags: N-terminal GST; dsDNA, one strand shown
T4 sequence: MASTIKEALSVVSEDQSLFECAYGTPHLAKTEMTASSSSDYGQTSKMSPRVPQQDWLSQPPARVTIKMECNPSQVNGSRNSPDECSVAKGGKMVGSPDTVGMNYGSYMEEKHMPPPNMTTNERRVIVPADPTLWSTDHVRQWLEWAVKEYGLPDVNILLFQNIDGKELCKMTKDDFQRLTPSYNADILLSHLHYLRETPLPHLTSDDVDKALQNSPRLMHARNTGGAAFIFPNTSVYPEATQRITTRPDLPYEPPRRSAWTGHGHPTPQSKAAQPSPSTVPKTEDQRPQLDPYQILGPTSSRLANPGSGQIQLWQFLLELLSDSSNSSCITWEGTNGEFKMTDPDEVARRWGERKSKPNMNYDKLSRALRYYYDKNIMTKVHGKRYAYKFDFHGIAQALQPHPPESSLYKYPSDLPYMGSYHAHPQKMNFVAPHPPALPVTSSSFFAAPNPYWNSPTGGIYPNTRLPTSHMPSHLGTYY
Procedure, shortened: as §1

ELF1 = ELF1 (Homo sapiens, UniProt P32519 1-619); settings: protein: recombinant; tags: N-terminal GST; dsDNA, one strand shown
Procedure, shortened: as §1

EHF = molecular target: T5, EHF (Homo sapiens, UniProt Q9NZC4 1-300); settings: protein: recombinant; tags: N-terminal GST; dsDNA, one strand shown
T5 sequence: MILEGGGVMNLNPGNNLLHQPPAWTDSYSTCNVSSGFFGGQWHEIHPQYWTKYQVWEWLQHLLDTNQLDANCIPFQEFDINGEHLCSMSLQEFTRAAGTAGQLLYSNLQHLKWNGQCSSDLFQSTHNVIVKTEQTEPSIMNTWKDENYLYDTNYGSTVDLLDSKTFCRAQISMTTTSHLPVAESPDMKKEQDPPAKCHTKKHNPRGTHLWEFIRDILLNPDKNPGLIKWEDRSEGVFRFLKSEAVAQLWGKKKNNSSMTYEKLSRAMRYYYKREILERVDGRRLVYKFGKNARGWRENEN
Procedure, shortened: as §1

SPI1 = SPI1 (Homo sapiens, UniProt P17947 1-270); settings: protein: recombinant; tags: N-terminal GST; dsDNA, one strand shown
Procedure, shortened: as §1

SPIB = SPIB (Homo sapiens, UniProt Q01892 1-262); settings: protein: recombinant; tags: N-terminal GST; dsDNA, one strand shown
Procedure, shortened: as §1

ELK3 = molecular target: T6, ELK3 (Homo sapiens, UniProt P41970 1-407); settings: protein: recombinant; tags: N-terminal GST; dsDNA, one strand shown
T6 sequence: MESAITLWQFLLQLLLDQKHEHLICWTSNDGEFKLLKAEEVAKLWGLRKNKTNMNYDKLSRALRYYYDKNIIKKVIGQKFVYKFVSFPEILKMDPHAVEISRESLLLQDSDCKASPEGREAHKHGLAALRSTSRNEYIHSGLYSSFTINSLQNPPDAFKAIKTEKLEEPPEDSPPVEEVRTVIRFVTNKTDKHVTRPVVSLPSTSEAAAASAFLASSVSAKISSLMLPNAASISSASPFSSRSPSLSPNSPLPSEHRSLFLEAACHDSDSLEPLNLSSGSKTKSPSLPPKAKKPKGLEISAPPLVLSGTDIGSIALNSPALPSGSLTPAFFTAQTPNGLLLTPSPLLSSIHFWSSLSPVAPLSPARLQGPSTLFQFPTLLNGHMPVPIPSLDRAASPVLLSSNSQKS
Procedure, shortened: as §1

FEV = molecular target: T7, FEV (Homo sapiens, UniProt Q99581 1-238); settings: protein: recombinant; tags: N-terminal GST; dsDNA, one strand shown
T7 sequence: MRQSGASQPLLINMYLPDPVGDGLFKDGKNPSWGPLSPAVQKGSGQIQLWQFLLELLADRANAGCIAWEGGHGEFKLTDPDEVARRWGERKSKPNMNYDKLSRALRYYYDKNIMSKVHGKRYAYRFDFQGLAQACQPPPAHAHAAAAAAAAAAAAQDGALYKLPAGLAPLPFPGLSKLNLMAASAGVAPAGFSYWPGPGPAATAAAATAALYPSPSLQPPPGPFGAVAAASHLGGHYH
Procedure, shortened: as §1

ETV5 = ETV5 (Homo sapiens, UniProt P41161 1-510); settings: protein: recombinant; tags: N-terminal GST; dsDNA, one strand shown
Procedure, shortened: as §1

HSF1 = HSF1 (Homo sapiens, UniProt Q00613 1-529); settings: protein: recombinant; tags: N-terminal GST; chain copies: 3; dsDNA, one strand shown
Procedure, shortened: as §1

SPIC = molecular target: T8, SPIC (Homo sapiens, UniProt Q8N5J4 1-248); settings: protein: recombinant; tags: N-terminal GST; dsDNA, one strand shown
T8 sequence: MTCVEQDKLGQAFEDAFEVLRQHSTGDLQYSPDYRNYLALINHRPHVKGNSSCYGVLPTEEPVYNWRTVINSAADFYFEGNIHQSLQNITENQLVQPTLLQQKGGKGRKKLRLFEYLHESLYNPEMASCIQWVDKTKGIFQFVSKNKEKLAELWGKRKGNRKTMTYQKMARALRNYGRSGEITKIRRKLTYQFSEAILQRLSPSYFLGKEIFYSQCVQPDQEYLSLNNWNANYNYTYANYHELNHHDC
Procedure, shortened: as §1

ELF4 = ELF4 (Homo sapiens, UniProt Q99607 1-663); settings: protein: recombinant; tags: N-terminal GST; dsDNA, one strand shown
Procedure, shortened: as §1

ELK4 = molecular target: T9, ELK4 (Homo sapiens, UniProt P28324-2 1-405); settings: protein: recombinant; tags: N-terminal GST; dsDNA, one strand shown
T9 sequence: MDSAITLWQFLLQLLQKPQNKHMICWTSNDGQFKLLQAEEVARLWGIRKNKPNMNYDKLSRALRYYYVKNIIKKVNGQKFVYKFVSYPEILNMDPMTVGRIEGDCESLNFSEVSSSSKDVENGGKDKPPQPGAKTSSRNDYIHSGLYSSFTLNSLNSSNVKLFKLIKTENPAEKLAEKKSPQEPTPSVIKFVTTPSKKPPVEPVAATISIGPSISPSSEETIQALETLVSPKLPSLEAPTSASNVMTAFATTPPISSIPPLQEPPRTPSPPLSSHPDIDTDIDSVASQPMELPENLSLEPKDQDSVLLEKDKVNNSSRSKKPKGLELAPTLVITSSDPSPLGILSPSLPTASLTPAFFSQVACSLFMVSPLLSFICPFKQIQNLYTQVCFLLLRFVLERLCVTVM
Procedure, shortened: as §1

ETV2 = molecular target: T10, ETV2 (Homo sapiens, UniProt O00321 1-342); settings: protein: recombinant; tags: N-terminal GST; dsDNA, one strand shown
T10 sequence: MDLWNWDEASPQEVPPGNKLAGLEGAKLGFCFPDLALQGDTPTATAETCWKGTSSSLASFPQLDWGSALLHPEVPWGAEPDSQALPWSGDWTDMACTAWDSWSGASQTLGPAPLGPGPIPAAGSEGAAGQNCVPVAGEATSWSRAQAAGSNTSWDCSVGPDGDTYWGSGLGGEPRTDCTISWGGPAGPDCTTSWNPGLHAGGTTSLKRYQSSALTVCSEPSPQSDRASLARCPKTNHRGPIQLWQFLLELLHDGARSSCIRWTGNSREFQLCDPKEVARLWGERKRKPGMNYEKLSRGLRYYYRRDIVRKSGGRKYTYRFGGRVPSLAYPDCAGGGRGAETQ
Procedure, shortened: as §1

ELF3 = molecular target: T11, ELF3 (Homo sapiens, UniProt P78545 1-371); settings: protein: recombinant; tags: N-terminal GST; dsDNA, one strand shown
T11 sequence: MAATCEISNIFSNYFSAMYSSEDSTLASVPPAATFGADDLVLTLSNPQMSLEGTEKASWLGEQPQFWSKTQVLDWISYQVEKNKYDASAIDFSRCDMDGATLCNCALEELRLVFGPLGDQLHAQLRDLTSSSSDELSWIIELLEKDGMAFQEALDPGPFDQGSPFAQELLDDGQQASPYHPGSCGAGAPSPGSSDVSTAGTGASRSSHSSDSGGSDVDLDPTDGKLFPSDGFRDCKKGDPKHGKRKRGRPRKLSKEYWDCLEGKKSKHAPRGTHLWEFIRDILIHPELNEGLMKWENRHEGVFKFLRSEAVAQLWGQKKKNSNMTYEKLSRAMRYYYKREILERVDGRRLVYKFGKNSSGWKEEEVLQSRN
Procedure, shortened: as §1

CRX = CRX (Homo sapiens, UniProt O43186 1-299); settings: protein: recombinant; tags: N-terminal GST; dsDNA, one strand shown
Procedure, shortened: as §1

ETV1 = ETV1 (Homo sapiens, UniProt P50549 1-477); settings: protein: recombinant; tags: N-terminal GST; dsDNA, one strand shown
Procedure, shortened: as §1

Sequence of ETV1 (P50549 whole entry): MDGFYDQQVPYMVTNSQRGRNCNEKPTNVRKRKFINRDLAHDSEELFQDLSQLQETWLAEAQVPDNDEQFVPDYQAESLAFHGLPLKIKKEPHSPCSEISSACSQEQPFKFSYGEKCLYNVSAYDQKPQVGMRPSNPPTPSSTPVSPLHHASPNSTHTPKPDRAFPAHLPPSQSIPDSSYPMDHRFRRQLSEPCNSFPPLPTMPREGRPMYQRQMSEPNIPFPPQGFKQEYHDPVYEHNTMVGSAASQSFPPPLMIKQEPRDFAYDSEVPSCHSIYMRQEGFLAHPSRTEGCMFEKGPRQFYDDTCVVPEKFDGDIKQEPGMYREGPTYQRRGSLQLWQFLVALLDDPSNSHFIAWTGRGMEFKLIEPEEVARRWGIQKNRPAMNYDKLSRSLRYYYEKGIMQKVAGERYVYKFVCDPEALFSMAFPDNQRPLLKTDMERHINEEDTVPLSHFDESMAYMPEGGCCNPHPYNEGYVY
Sequence of ETV5 (P41161 whole entry): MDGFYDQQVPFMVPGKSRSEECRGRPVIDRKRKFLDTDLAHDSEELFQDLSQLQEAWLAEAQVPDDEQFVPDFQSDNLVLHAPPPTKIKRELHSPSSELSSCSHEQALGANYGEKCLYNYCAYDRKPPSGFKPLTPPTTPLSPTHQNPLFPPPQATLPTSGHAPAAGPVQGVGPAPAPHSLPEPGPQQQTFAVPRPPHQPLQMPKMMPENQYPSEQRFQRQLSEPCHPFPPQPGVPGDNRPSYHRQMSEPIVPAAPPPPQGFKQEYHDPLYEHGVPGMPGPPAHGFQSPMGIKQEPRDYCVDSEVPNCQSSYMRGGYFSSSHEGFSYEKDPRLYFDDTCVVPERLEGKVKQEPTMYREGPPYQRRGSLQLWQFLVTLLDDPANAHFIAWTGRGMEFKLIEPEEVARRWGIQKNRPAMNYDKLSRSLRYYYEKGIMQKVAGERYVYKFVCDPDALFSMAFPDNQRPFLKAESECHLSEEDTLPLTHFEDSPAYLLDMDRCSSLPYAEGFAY
Sequence of ELF1 (P32519 whole entry): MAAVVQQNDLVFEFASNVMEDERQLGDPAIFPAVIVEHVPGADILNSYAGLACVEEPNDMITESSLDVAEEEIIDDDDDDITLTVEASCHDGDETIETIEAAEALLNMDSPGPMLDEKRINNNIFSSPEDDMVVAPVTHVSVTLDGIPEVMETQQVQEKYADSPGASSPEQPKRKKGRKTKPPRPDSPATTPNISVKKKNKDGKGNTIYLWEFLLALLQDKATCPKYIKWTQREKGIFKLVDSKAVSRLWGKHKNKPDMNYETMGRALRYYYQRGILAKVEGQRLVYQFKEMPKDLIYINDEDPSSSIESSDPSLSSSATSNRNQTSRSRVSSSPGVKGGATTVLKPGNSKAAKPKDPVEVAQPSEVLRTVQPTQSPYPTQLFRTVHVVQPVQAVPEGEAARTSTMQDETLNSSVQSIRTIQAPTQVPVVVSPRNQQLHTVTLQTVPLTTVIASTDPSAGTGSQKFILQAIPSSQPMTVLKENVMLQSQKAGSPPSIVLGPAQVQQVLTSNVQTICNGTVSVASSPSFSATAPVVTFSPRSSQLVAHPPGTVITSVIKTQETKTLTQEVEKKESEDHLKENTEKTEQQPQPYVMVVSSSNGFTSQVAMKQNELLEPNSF
Sequence of HSF1 (Q00613 whole entry): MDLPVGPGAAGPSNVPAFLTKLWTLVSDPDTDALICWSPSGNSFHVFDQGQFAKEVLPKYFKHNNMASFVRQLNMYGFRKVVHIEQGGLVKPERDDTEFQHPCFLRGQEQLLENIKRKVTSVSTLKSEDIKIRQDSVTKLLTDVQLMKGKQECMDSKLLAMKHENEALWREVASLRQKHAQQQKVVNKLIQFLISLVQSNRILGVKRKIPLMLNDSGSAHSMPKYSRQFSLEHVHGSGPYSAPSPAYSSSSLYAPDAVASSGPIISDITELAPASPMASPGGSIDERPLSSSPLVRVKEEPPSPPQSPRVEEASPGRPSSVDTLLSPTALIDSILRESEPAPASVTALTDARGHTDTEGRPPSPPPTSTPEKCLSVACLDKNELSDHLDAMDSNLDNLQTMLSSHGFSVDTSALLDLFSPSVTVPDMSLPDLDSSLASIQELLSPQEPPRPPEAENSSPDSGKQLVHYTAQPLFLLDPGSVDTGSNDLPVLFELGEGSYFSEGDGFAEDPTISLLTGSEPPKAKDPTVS
Sequence of CRX (O43186 whole entry): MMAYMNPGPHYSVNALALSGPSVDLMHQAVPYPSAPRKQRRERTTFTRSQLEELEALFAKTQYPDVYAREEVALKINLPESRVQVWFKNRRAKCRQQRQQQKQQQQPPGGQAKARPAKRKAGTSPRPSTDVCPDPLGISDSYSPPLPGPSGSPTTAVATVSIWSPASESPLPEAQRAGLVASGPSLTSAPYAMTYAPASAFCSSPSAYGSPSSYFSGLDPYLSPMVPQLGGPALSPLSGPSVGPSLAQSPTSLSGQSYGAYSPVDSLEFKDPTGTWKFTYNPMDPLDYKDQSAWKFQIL
Sequence of ELF4 (Q99607 whole entry): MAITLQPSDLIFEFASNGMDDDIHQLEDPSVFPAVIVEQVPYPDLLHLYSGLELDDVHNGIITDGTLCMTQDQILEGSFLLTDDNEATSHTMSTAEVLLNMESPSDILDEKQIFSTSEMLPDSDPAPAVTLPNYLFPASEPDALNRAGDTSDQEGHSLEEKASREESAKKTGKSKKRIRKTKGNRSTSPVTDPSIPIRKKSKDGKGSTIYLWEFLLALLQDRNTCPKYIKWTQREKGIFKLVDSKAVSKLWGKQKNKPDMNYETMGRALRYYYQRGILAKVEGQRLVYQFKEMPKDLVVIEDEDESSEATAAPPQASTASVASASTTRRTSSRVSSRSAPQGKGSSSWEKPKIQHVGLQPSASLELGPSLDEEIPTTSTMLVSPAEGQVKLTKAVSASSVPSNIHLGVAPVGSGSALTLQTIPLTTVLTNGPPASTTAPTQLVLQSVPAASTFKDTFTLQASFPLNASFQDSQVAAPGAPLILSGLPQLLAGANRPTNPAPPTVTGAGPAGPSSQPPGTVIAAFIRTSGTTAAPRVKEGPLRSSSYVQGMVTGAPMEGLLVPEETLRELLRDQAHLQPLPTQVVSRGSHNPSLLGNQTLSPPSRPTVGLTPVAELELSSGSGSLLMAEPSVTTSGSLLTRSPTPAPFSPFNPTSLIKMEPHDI
Sequence of SPIB (Q01892 whole entry): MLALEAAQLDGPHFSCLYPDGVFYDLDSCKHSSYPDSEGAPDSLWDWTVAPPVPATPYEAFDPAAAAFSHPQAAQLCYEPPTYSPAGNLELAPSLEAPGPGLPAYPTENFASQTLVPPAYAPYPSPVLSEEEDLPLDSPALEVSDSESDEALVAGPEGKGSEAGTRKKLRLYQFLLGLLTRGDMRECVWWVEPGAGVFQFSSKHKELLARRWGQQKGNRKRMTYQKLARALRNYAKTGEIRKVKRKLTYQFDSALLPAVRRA

TTCTAA
binding signal (FLI1): 1.28 fold enrichment (6-mer frequency, TF over GST control)
binding signal (ELK1): 1.23 fold enrichment (6-mer frequency, TF over GST control)
binding signal (GABPA): 1.2 fold enrichment (6-mer frequency, TF over GST control)
binding signal (ERG): 1.25 fold enrichment (6-mer frequency, TF over GST control)
binding signal (ELF1): 1.23 fold enrichment (6-mer frequency, TF over GST control)
binding signal (EHF): 1.22 fold enrichment (6-mer frequency, TF over GST control)
binding signal (SPI1): 1.14 fold enrichment (6-mer frequency, TF over GST control)
binding signal (SPIB): 1.17 fold enrichment (6-mer frequency, TF over GST control)
binding signal (ELK3): 1.08 fold enrichment (6-mer frequency, TF over GST control)
binding signal (FEV): 1.18 fold enrichment (6-mer frequency, TF over GST control)
binding signal (ETV5): 1.22 fold enrichment (6-mer frequency, TF over GST control)
binding signal (HSF1): 1.83 fold enrichment (6-mer frequency, TF over GST control)
binding signal (SPIC): 1.13 fold enrichment (6-mer frequency, TF over GST control)
binding signal (ELF4): 1.23 fold enrichment (6-mer frequency, TF over GST control)
binding signal (ELK4): 1.22 fold enrichment (6-mer frequency, TF over GST control)
binding signal (ETV2): 1.26 fold enrichment (6-mer frequency, TF over GST control)
binding signal (ELF3): 1.04 fold enrichment (6-mer frequency, TF over GST control)
binding signal (CRX): 1.84 fold enrichment (6-mer frequency, TF over GST control)
binding signal (ETV1): 1.21 fold enrichment (6-mer frequency, TF over GST control)

Reference: PMC7862700, “An all-to-all approach to the identification of sequence-specific readers for epigenetic DNA modifications on cytosine”
